Each sequence was assayed against CA4 (assay: pooled miR-30 sensor sort-seq; sequence = guide strand). Conditions: shRNA.
Further: reference of the scale not given here.

Sequence | sensor-assay potency score (higher = more potent)
TTTGCTTCTTATCGTAGCCAGA | -0.836
TTGTCCACCTTTGCCTTGGTGG | -0.751
TTGACTGGCACCAAGCAGGGGT | -0.145
TTGTTCTCCAGCAACATCATCA | -1.13
TCCAGCAACATCATCACTGAGT | -1.67
TTCCTTGTCGTAGTACAGCTTC | -0.302
TTGCTTCTTATCGTAGCCAGAG | -0.919
TTGTCGTAGTACAGCTTCTGAG | -1.18
TGTCTGTTCCTTGTCGTAGTAC | -0.69
TCGTAGTACAGCTTCTGAGAGA | -0.918
TCACTGTCTGTTCCTTGTCGTA | -1.4
TCGTAGTGCTCATCTCAGGTTT | -0.761
TTGAACCTCGTAGCACCAGTGT | -1.16
AATTTCGTCTTCAGGGTCCTGG | 0.0795
TTGGACAGTCCACGTTTGCTTC | -0.84
TTTCTCATGTACTATGTGCATC | -0.994
TTATATGGCAAGTCGGACCAGT | 0.112
TTCTCATCGCAGGTCGGTGTGG | -1.28
ATGTACTATGTGCATCTCCATG | -2

The sequences below were run against CA8 in the same assay as above. Conditions: shRNA.

Sequence | sensor-assay potency score (higher = more potent)
TTAGGTTAATAGGAGACTGGTA | -0.274
TAGATGAAGACAAACAACGCAG | 0.00396
TATCGGAATAATATCCAGGTGA | -0.367
TAACACATGATATATATTCATA | -0.982
TTAACATGTGTCCTCAGCCTTC | -1.15
TATAGGACCATTGTCTTCCTCC | -0.229
ATTAGCATCAGGAAACACCAGA | -0.642
TTGGTGACTTCACAGTCTCGGC | -0.936
TTTCTTTGGAATATACAGCCAT | 0.203
TTCATATTAATAACAACTCTGG | -0.115
TTTGAGGATAAACTGAAGGTGC | -0.117
TTGACTTCAGGATAACCTGAAT | -1.18
TTCTTTGGAATATACAGCCATT | -0.749
TTTGACTTCAGGATAACCTGAA | 0.794
AAATTCTTCTATCTGTAGCTGG | 0.0203
TATCTGAACAAACAGAGCAATG | -1.69
AAAGCTTTGAAATTAACCGTGT | 0.986
TAACCTGAATGGTATGTCCATC | -1.33
TTCGAAATTCTTCTATCTGTAG | -0.338
AAAAGCTTTGAAATTAACCGTG | -0.175
TTCTTCTATCTGTAGCTGGGAT | -0.262

— the OligoGym collection
